The results in this text go back to PubChem BioAssay (NCATS).

“And” between values parts separate entries of the source, which are not always exact repeats. Identical values can stand only once. Inconclusive results are not listed. The source made the active and inactive calls. Unless noted, the call rests on the fitted dose curve; in most records, active means well fitted curve in the direction sought with a large enough effect; inconclusive means small, poorly fitted or top-dose-only effect, or another doubt; inactive means no such curve, though single readings can be large; an effect the other way counts as inactive or inconclusive.

Experiment [1] in a line: Cell Viability - H-4-II-E (AID 543).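 Further: cells exposed to compound for 40 hours; on the % scale 0 is the no-effect control and ±100 the full control effect; nearly all actives have a fitted effect of over 35% in size.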 Summed up:
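Rat hepatoma H-4-II-E cells, 1500 per well, treated 40 h at 37 °C in complete medium. Cellular ATP read by CellTiter-Glo luminescence; AC50 from Hill fits of concentration-response.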

Experiment [2] in a line: Cell Viability - SH-SY5Y (AID 544).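 Further: cells exposed to compound for 40 hours; nearly all actives have a fitted effect of over 55% in size.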 Further: potency means the concentration at half of the fitted maximal effect. The following applies: SH-SY5Y neuroblastoma cell viability; viability change, negative = cytotoxic: at 92.2 µM (top of the series). An outline of the steps:
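SH-SY5Y human neuroblastoma cells (1500/well) incubated 5 h, then compound-treated 40 h at 37 °C in complete medium. Viability read as intracellular ATP by CellTiter-Glo luminescence after 20 min; AC50 from Hill-equation fits of qHTS concentration-response.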

Experiment [3] can be described thus: Cellular Toxicity (caspase-3) Jurkat (AID 655).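 Further: cells exposed to compound for 16 h at 37 °C before reading.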 The following applies: Jurkat caspase-3 activation, luminescence; caspase-3 activation: at 92.2 µM (top of the series), DMSO = 0%, tamoxifen = 100%. An outline of the steps: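 Luminescent caspase-3/7 readout (aminoluciferin substrate cleavage) in human T-cell leukemia Jurkat cells after 16 hr compound exposure. Concentration-response normalized to DMSO and 100 uM tamoxifen; AC50 by standard Hill equation.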

Experiment [4] in a line: Cell Viability - LYMP2-001 (AID 921).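 Further: 0% = DMSO only and full inhibition = tetraoctylammonium bromide control wells; nearly all actives have a fitted effect of over 70% in size.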 An outline of the steps:
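CellTiter-Glo luminescence (intracellular ATP) after 24 hr compound exposure at 37 C, 2500 lymphoblastoid cells/well in complete medium. AC50 fitted with standard Hill equation; tetraoctylammonium bromide positive control.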

Experiment [5] can be described thus: MultiTox-Fluor Cytotoxicity Assay - LYMP1-003 - Live Cells (AID 962).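 Further: cells exposed to compound for 16 hours at 37 °C; 0% = DMSO only and full loss = 92 µM tetraoctylammonium bromide; cytotoxic hits lower the live-cell protease signal.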 Summed up: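 LYMP1-003 lymphoblastoid cells, 2500/well in complete medium, treated 16 h at 37 C; live-cell protease cleavage of GF-AFC read by fluorescence (Ex/Em 405/510) after 60 min reagent; AC50 from Hill fits of concentration-response.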
A short description of experiment [6]: Cell Viability - LYMP2-004 (AID 966).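 Further: plate controls were DMSO only for no effect and tetraoctylammonium bromide control for full effect; nearly all actives have a fitted effect of over 65% in size.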 Summed up:
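Lymphoblastoid LYMP2-004 cells, 2500 per well, were preincubated for 5 hr and then treated with compound for 24 h at 37 C in complete medium. Viability was read as cellular ATP by CellTiter-Glo luminescence, and AC50 values were taken from Hill fits to concentration-response data.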

Experiment [7] is described as follows: Cell Viability - LYMP2-015 (AID 971).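 Further: 0% = DMSO only and full effect = 92 µM tetraoctylammonium bromide; nearly all actives have a fitted effect of over 55% in size.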 An outline of the steps: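 LYMP2-015 human lymphoblastoid cells (2500/well) in complete medium, compound-treated 24 h at 37 C; viability read as cellular ATP by CellTiter-Glo luminescence after 30 min at room temperature. AC50 from Hill-equation fits of qHTS concentration-response data.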
Experiment [8] in a line: Cell Viability - LYMP2-019 (AID 973).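 Further: 0% = DMSO alone and full effect = 92 µM tetraoctylammonium bromide; nearly all actives have a fitted effect of over 55% in size.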 An outline of the steps:
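Human lymphoblastoid LYMP2-019 cells (2500/well) preincubated 5 h at 37 C, then treated 24 h at 37 C in complete medium. Viability by CellTiter-Glo ATP luminescence after 30 min at room temperature; AC50 from Hill fits.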

Experiment [9] can be described thus: Cell Viability - LYMP2-021 (AID 974).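 Further: compound exposure lasts 24 hours at 37 °C; on the % scale 0 is the no-effect control and ±100 the full control effect; nearly all actives have a fitted effect of over 55% in size.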 An outline of the steps:
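Human lymphoblastoid LYMP2-021 cells, 2500/well in complete medium, treated 24 hours at 37 C. Intracellular ATP by CellTiter-Glo luminescence (30 min, RT); AC50 from Hill fits of concentration-response.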

Experiment [10] can be described thus: Cell Viability - LYMP2-025 (AID 976).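 Further: plate controls were DMSO only for no effect and tetraoctylammonium bromide control for full effect.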 An outline of the steps:
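Human lymphoblastoid LYMP2-025 cells, 2500/well, exposed 24 h at 37 C in complete medium in 1536-well qHTS. Viability as cellular ATP by CellTiter-Glo luminescence; AC50 from Hill fits of concentration-response data.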

Experiment [11] is described as follows: Cell Viability - LYMP2-006 (AID 978). Further: on the % scale 0 is the no-effect control and ±100 the full control effect; nearly all actives have a fitted effect of over 60% in size. Summed up:
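qHTS, 1536-well; 2500 cells/well, 5 hr 37 C; cpd 24 hr 37 C; CellTiter-Glo 30 min RT; luminescence. Tetraoctylammonium bromide pos. ctrl. AC50 via Hill eqn.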

Experiment [12] in a line: Cell Viability - LYMP2-007 (AID 979).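 Further: cells exposed to compound for 24 h before reading; 0% = DMSO only and the negative end = 92 µM tetraoctylammonium bromide; nearly all actives have a fitted effect of over 60% in size.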 Summed up:
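Human lymphoblastoid LYMP2-007 cells (2500/well) preincubated 5 h at 37 C, then treated 24 h at 37 C in complete medium. Viability by CellTiter-Glo ATP luminescence after 30 min at room temperature; AC50 from Hill fits.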

A short description of experiment [13]: Cell Viability - LYMP2-014 (AID 983).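 Further: plate controls were DMSO only for no effect and 92 µM tetraoctylammonium bromide for full effect; nearly all actives have a fitted effect of over 50% in size.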 Summed up:
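LYMP2-014 human lymphoblastoid cells, 2500/well, treated 24 h at 37 C in complete medium; viability by CellTiter-Glo ATP luminescence after 30 min at room temperature. AC50 from Hill fits of qHTS concentration-response; tetraoctylammonium bromide positive control.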

Experiment [14] can be described thus: Cell Viability - LYMP2-018 (AID 985).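 Further: plate controls were DMSO only for no effect and tetraoctylammonium bromide at 92 µM for full effect; nearly all actives have a fitted effect of over 50% in size.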 Summed up: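 Human lymphoblastoid LYMP2-018 cells, 2500/well, settled 5 hr at 37 C then exposed to compound 24 hr at 37 C; intracellular ATP measured by CellTiter-Glo luminescence. AC50 from Hill-equation concentration-response fits.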
The nature of experiment [15]: Cell Viability - LYMP2-020 (AID 986). An outline of the steps: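 Human lymphoblastoid LYMP2-020 cells (2500/well) preincubated 5 h at 37 C, then treated 24 h at 37 C. Viability measured as intracellular ATP by CellTiter-Glo luminescence after 30 min at room temperature; AC50 from Hill fits.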
Experiment [16] can be described thus: Cell Viability - LYMP2-022 (AID 987). An outline of the steps:
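LYMP2-022 lymphoblastoid cells (2500/well, complete medium) were treated with compounds for 24 hours at 37 C; intracellular ATP was then read by CellTiter-Glo luminescence after 30 min at room temperature. AC50 values were derived from Hill-equation fits.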

Experiment [17] can be described thus: Cell Viability - LYMP2-026 (AID 989). Further: on the % scale 0 is the no-effect control and ±100 the full control effect; nearly all actives have a fitted effect of over 50% in size. Summed up: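 Human lymphoblastoid LYMP2-026 cells, 2500/well, exposed to compound 24 h at 37 C in complete medium. Viability as intracellular ATP by CellTiter-Glo luminescence; AC50 from Hill fits of qHTS concentration-response.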
Experiment [18] is described as follows: Cell Viability - LYMP1-002 - Assay at 40 hr (AID 994).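 Further: 0% = DMSO only and full inhibition = 92 µM tetraoctylammonium bromide; nearly all actives have a fitted effect of over 60% in size.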 Summed up:
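LYMP1-002 human lymphoblastoid cells (2500/well, complete medium) were treated with compounds for 40 hr at 37 C. Intracellular ATP was measured by CellTiter-Glo luminescence, and AC50 values came from Hill-equation fits of concentration-response data; tetraoctylammonium bromide was the positive control.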

A short description of experiment [19]: qHTS assay for small molecule agonists of retinoid X receptor alpha signaling (AID 588544). The settings on record: HEK293T RXRa-UAS-bla, beta-lactamase reporter, 18 h; 530 nm emission. Background: qHTS replaces the single test concentration by a dilution series.
Experiment [20] can be described thus: qHTS assay for small molecule antagonists of the retinoid-related orphan receptor gamma (ROR-gamma) signaling pathway - cell viability counter screen (AID 720652; active means well fitted curve in the direction sought with a large enough effect in the repeat runs; an effect the other way counts as inactive or inconclusive;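 further: CHO reporter cells with doxycycline-induced ROR-gamma expression; compound exposure lasted 16 hr before ATP read; on the % scale 0 is the no-effect control and ±100 the full control effect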). An outline of the steps: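 CHO cells carrying TET-inducible ROR and RORE-luciferase reporter, plated 5 hr, then dosed with compound plus doxycycline. After 16 hr at 37 C, viability read as intracellular ATP by CellTiter-Glo luminescence.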

On to `CCCCCC[N+](=O)[O-]`, for which the Potency entry in experiment [1], in experiment [2], in [4], in [6], in [7] and in experiment [8] was “inactive” in each case. The Potency result in experiment [9], in experiment [10], in experiment [11], in experiment [12], in experiment [13] and in experiment [14] was “inactive” in each case. The Potency entry in [15], in experiment [16], in experiment [17], in [18] and in experiment [20] was “inactive” each time. Moreover, the caspase-3 activation in experiment [3] is 0.0633% (inactive). Further, in [5], the call was inactive. For the same compound, the max response in experiment [19] is -16.5%.

In the case of `O=[N+]([O-])c1cccc2c([N+](=O)[O-])cccc12`, the Potency entry in experiment [1], in experiment [2], in experiment [4], in experiment [6], in experiment [7] and in experiment [8] was “inactive” in each case. Besides, the Potency entry in [9], in [10], in [11], in experiment [12], in experiment [13] and in experiment [14] was “inactive” each time. The Potency result in experiment [15], in [16], in experiment [17], in experiment [18] and in experiment [20] was “inactive” in each case. The caspase-3 activation in experiment [3] was 0.295% (inactive). Also, in experiment [5], the compound was called inactive. Moreover, the max response in experiment [19] is -11.5%.

For the compound `S=c1[nH]c2ccccc2[nH]1`, the Potency entry in [1], in experiment [2], in experiment [4], in experiment [6], in experiment [7] and in [8] was “inactive” each time. The Potency entry in [9], in experiment [10], in experiment [11], in experiment [12], in experiment [13] and in [14] was “inactive” each time. Further, the Potency entry in experiment [15], in experiment [16], in experiment [17], in experiment [18] and in experiment [20] was “inactive” in each case. For the same compound, in [3], the caspase-3 activation is -0.402% (inactive). Besides, in experiment [5], the result was inactive. Besides, in experiment [19], the max response was 8.12%.

Turning to `O=C(Cl)OCc1ccccc1`, the Potency entry in [1], in [2], in experiment [4], in experiment [6], in experiment [7] and in experiment [8] was “inactive” each time. Further, the Potency entry in experiment [9], in experiment [10], in experiment [11], in experiment [12], in experiment [13] and in [14] was “inactive” in each case. Besides, the Potency result in [15], in experiment [16], in experiment [17], in experiment [18] and in experiment [20] was “inactive” in each case. Also, the caspase-3 activation in experiment [3] is 0.751% (inactive). Also, in experiment [5], the result was inactive. Moreover, the max response in [19] was -1.31%.

`Cc1ccc([N+](=O)[O-])cc1`: the Potency result in experiment [1], in experiment [2], in experiment [4], in experiment [6], in experiment [7] and in experiment [8] was “inactive” in each case. Further, the Potency result in [9], in [10], in experiment [11], in [12], in [13] and in experiment [14] was “inactive” each time. The Potency result in experiment [15], in experiment [16], in [17], in [18] and in [20] was “inactive” throughout. Further, the caspase-3 activation in [3] was -0.655% (inactive). In addition, the call in experiment [5] was inactive. Besides, the max response in experiment [19] is -18.4%.

As for `CN=C=O`, the Potency result in experiment [1], in experiment [2], in [4], in experiment [6], in [7] and in [8] was “inactive” in each case. Also, the Potency entry in experiment [9], in experiment [10], in experiment [11], in experiment [12], in experiment [13] and in experiment [14] was “inactive” in each case. Also, the Potency result in experiment [15], in experiment [16], in experiment [17], in [18] and in experiment [20] was “inactive” throughout. The caspase-3 activation in experiment [3] was -0.0583% (inactive). Also, the call in [5] was inactive. Moreover, the max response in experiment [19] is -13%.

`Cc1cc(-c2ccc(N)c(C)c2)ccc1N`: the Potency result in [2], in [4], in [6], in experiment [7], in experiment [8] and in [9] was “inactive” throughout. The Potency entry in experiment [10], in [11], in [12], in [13], in experiment [14] and in [15] was “inactive” each time. Also, the Potency entry in experiment [16], in experiment [17], in experiment [18] and in experiment [20] was “inactive” each time. Further, the caspase-3 activation in experiment [3] is 1% (inactive). The compound was classed as inactive in [5]. In addition, the max response in experiment [19] is -4.96% and -4.31%.

As to `COC(=O)Nc1cccc(OC(=O)Nc2cccc(C)c2)c1`, the Potency in [2] was 39.8 µM (active). Besides, in experiment [3], the caspase-3 activation was 1.17% (inactive). The Potency entry in experiment [4], in experiment [6], in experiment [7], in experiment [8], in experiment [9] and in experiment [10] was “inactive” each time. Also, the Potency result in [11], in experiment [12], in experiment [13], in experiment [14], in experiment [15] and in [16] was “inactive” each time. In addition, the Potency result in experiment [17], in [18] and in experiment [20] was “inactive” throughout. For the same compound, the call in [5] was inactive. In addition, the max response in experiment [19] amounted to 14%.
